Consider ten compounds from PubChem BioAssay (NCATS).

Assay [1] can be described thus: Cell Viability - LYMP2-010 (AID 981). Further: nearly all actives have a fitted effect of over 55% in size. Further: potency means the concentration at half of the fitted maximal effect. As to conditions: LYMP2-010 lymphoblastoid cell viability, qHTS; series mostly up to 92.2 µM. In short, it runs like this: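 CellTiter-Glo ATP luminescence measured cytotoxicity after 24 h compound exposure at 37 C. LYMP2-010 cells were seeded at 2500/well, with tetraoctylammonium bromide as control; concentration-response curves gave AC50 values by the Hill equation.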
(In general: In qHTS, concentration-response curves come from the screen itself.)

A short description of assay [2]: Cell Viability - LYMP2-012 (AID 982).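 Further: cellular ATP by luciferase luminescence where a drop means cytotoxicity; cells exposed to compound for one day before reading; 0% = DMSO only and full loss = 92 µM tetraoctylammonium bromide; nearly all actives have a fitted effect of over 55% in size.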 As to conditions: LYMP2-012 lymphoblastoid cell viability qHTS; series mostly up to 92.2 µM.
Assay [3] is described as follows: Cell Viability - LYMP2-014 (AID 983).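 Further: plate controls were DMSO only for no effect and 92 µM tetraoctylammonium bromide for full effect; nearly all actives have a fitted effect of over 50% in size.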 Particulars: LYMP2-014 lymphoblastoid cells, viability qHTS; series mostly up to 92.2 µM. In short, it runs like this: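 Intracellular ATP loss, read by luciferase luminescence, measures acute cytotoxicity after 24 h compound exposure of lymphoblastoid LYMP2-014 cells (2500/well, 37 C). Concentration-response data fitted to the Hill equation for AC50.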

Assay [4] can be described thus: Cell Viability - LYMP2-016 (AID 984). Further: on the % scale 0 is the no-effect control and ±100 the full control effect; nearly all actives have a fitted effect of over 55% in size. As to conditions: LYMP2-016 lymphoblastoid cell viability, qHTS; series mostly up to 92.2 µM. The gist of the method: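 Human lymphoblastoid cells (LYMP2-016), 2500/well in complete medium, preincubated 5 hr at 37 C, then compound-treated 24 hr at 37 C. Intracellular ATP read by CellTiter-Glo luminescence after 30 min at room temperature; AC50 from Hill-equation concentration-response fits.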

Assay [5] in a line: Cell Viability - LYMP2-018 (AID 985).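 Further: plate controls were DMSO only for no effect and tetraoctylammonium bromide at 92 µM for full effect; nearly all actives have a fitted effect of over 50% in size.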 As to conditions: LYMP2-018 lymphoblastoid cells, viability (qHTS); series mostly up to 92.2 µM. The gist of the method:
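Viability read as CellTiter-Glo luminescence (cellular ATP) after 24 hr compound exposure at 37 C of 2500 LYMP2-018 lymphoblastoid cells/well, pre-plated 5 hr. Hill-equation modelling gave AC50.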

A short description of assay [6]: Cell Viability - LYMP2-020 (AID 986).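 Further: plate controls were DMSO only for no effect and tetraoctylammonium bromide at 92 µM for full effect; nearly all actives have a fitted effect of over 55% in size.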 Particulars: series mostly up to 92.2 µM. In short, it runs like this: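 Cytotoxicity in qHTS format: luminescent ATP readout from CellTiter-Glo after 24 h compound exposure at 37 C in complete medium. LYMP2-020 lymphoblastoid cells were seeded at 2500/well; concentration-response data fitted to the Hill equation for AC50.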

Assay [7] can be described thus: Cell Viability - LYMP2-022 (AID 987). Particulars: LYMP2-022 lymphoblastoid cell viability; series mostly up to 92.2 µM. In short, it runs like this:
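Cytotoxicity read as decreased cellular ATP (CellTiter-Glo luminescence, 30 min room temperature) after 24 hours compound exposure of 2500 lymphoblastoid LYMP2-022 cells/well at 37 C. Concentration-response data fitted with standard Hill equation for AC50.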

Assay [8] is described as follows: Cell Viability - LYMP2-024 (AID 988).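 Further: plate controls were DMSO only for no effect and 92 µM tetraoctylammonium bromide for full effect; nearly all actives have a fitted effect of over 60% in size.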 Particulars: LYMP2-024 lymphoblastoid cell viability; series mostly up to 92.2 µM. The gist of the method:
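Cytotoxicity was taken as a decrease in ATP (CellTiter-Glo luminescence) after 24 hr compound exposure at 37 C of LYMP2-024 lymphoblastoid cells, 2500 cells/well. Concentration-response data were fitted to the Hill equation to give AC50.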

Assay [9] is described as follows: Cell Viability - LYMP2-026 (AID 989). Further: on the % scale 0 is the no-effect control and ±100 the full control effect; nearly all actives have a fitted effect of over 50% in size. As to conditions: LYMP2-026 lymphoblastoid cell viability, qHTS; series mostly up to 92.2 µM. The gist of the method:
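Cytotoxicity read as ATP-dependent luminescence (CellTiter-Glo, 30 min room temperature) after 24 h compound treatment at 37 C. LYMP2-026 lymphoblastoid line seeded at 2500 cells/well; AC50 derived by standard Hill equation.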

Assay [10] in a line: Cell Viability - LYMP1-002 - Assay at 24 hr (AID 993). Further: on the % scale 0 is the no-effect control and ±100 the full control effect. Particulars: LYMP1-002 lymphoblastoid cells viability; series mostly up to 92.2 µM. The gist of the method:
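qHTS cytotoxicity at 24 h: CellTiter-Glo ATP luminescence in lymphoblastoid line LYMP1-002 incubated with compound at 37 °C. Concentration-response modeled with the Hill equation for AC50; tetraoctylammonium bromide served as positive control.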

Assay [11] can be described thus: Cell Viability - LYMP1-002 - Assay at 40 hr (AID 994).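 Further: 0% = DMSO only and full inhibition = 92 µM tetraoctylammonium bromide; nearly all actives have a fitted effect of over 60% in size.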 As to conditions: LYMP1-002 lymphoblastoid cell viability; series mostly up to 92.2 µM. In short, it runs like this:
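Cytotoxicity was read as loss of cellular ATP (CellTiter-Glo luminescence) after 40 hr compound exposure at 37 C of 2500 LYMP1-002 lymphoblastoid cells per well. Concentration-response data were fitted with the standard Hill equation to give AC50.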

Assay [12] is described as follows: qHTS Assay for Identification of Small Molecule Inducers of Hypoxia Response (AID 2120; active means well fitted curve in the direction sought with a large enough effect in the signal ratio, with a control signal flat, not every such curve was filed as active; the % refers to the signal ratio; further: 0% is about no effect). As to conditions: hypoxia response reporter cells, beta-lactamase ratio readout; series mostly up to 104 µM. In short, it runs like this: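 Reporter induction read as the CCF4 blue/green (460nm/530nm) emission ratio after 2.5 h dye loading at room temperature. ME-180 HRE-beta-lactamase cells received titrated compounds for 17 h at 37 degrees Celsius; AC50 values derived.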

Assay [13] deals with Estrogen receptor (Homo sapiens) (UniProt P03372). The assay is described as follows: qHTS assay for small molecule agonists of estrogen receptor alpha signaling (AID 588514; calls by dose curve;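 further: 0% = vehicle only and 100% = reference agonist; nearly all actives have a fitted effect of over 70% in size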). As to conditions: ER-alpha-UAS-bla HEK293, beta-lactamase ratio, 18 h, percent of full estradiol response, vehicle zero; series mostly up to 76.8 µM. In short, it runs like this: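 EC50 and efficacy came from Hill fits of beta-lactamase reporter signal (CCF4 dye, 2 h at room temperature) scaled between DMSO and 20 nM 17-beta-estradiol. Agonist mode: HEK293 ER-alpha-UAS-bla cells in charcoal/dextran-stripped serum medium, 18 h compound exposure at 37 C.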
Chain of Estrogen receptor (Homo sapiens) (P03372 whole entry, looked up): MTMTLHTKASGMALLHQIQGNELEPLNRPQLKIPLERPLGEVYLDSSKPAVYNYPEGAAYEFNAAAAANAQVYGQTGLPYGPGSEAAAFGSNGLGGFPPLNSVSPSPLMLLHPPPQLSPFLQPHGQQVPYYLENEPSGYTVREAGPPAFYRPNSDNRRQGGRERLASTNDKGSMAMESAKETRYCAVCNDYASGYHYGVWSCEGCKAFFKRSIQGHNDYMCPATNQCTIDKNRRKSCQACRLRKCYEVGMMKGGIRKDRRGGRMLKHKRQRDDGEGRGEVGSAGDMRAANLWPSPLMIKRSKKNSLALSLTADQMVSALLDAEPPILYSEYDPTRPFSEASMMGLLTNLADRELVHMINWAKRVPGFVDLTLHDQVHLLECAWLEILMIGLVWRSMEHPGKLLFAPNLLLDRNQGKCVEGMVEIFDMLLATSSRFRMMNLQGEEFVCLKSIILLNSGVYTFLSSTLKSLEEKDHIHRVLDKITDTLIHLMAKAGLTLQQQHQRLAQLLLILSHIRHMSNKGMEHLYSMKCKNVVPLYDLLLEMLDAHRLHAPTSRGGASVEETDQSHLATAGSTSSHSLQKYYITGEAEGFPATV

Assay [14] deals with ATP-dependent 6-phosphofructokinase (Trypanosoma brucei brucei) (UniProt O15648). The assay is described as follows: qHTS Assay to Find Inhibitors of T. brucei phosphofructokinase: hit validation (AID 492961).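 Further: luminescence reports ADP formed as PFK phosphorylates fructose-6-phosphate with ATP; on the % scale 0 is the no-effect control and ±100 the full control effect.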 As to conditions: T. brucei PFK, ADP-Glo luminescence; series mostly up to 51.4 µM. The gist of the method:
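Inhibition of parasite PFK is measured as reduced ADP formation, quantified via luciferase after ATP depletion. Assay used 0.1 mM ATP, 0.5 mM F6P, 1.25 nM enzyme, 45 min incubation.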

Assay [15] addresses Alpha-galactosidase A (Homo sapiens) (UniProt P06280). The assay is described as follows: Counterscreen for Glucocerebrosidase Inhibitors: qHTS Assay for Human alpha-Galactosidase at pH 4.5 (AID 992). Further: 0% is about no effect. As to conditions: purified enzyme, fluorogenic substrate; series mostly up to 76.9 µM. The gist of the method:
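Steps: enzyme (2 nM final), then compound across 0.7 nM to 77 uM, then 80 uM fluorogenic galactopyranoside substrate; incubate 20 min at room temperature; quench at pH 10; measure fluorescence at 365/440 nm.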
In general terms: The purpose of a counterscreen is to sort out artefacts and off-target activity.

The target of assay [16] is alpha-glucosidase (Oryza sativa, rice) (UniProt Q653V4). The assay is described as follows: Counterscreen for Glucocerebrosidase Inhibitors: qHTS Assay for Rice alpha-Glucosidase at pH 5.0 (AID 997).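 Further: 0% = full activity with enzyme and -100% = basal without enzyme.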 Particulars: rice alpha-glucosidase enzyme activity; series mostly up to 76.9 µM. In short, it runs like this: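 Endpoint fluorogenic assay at pH 5.0: compounds (0.7 nM to 77 uM) titrated against 4 nM rice enzyme and 400 uM 4-MU-alpha-glucoside for 20 min at room temperature; NaOH/glycine stop, read ex 365/em 440 nm, Hill-fitted AC50.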

In assay [17] the target is Ubiquitin carboxyl-terminal hydrolase 1 (Homo sapiens) (UniProt O94782). The assay is described as follows: Inhibitors of USP1/UAF1: Pilot qHTS (AID 504865).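 Further: rhodamine fluorescence freed from ubiquitin-rhodamine substrate followed over time; top concentration of the series differs between compounds; on the % scale 0 is the no-effect control and ±100 the full control effect; nearly all actives have a fitted effect of over 35% in size.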 Particulars: purified USP1/UAF1, Ub-rhodamine cleavage fluorescence; series mostly up to 114 µM. In short, it runs like this:
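USP1/UAF1 complex (1nM) preincubated with compound 15 min at room temperature, then Ub-Rho substrate (150nM final) added. Fluorescence read kinetically at 480/540 nm, 6 reads every 60 seconds. Buffer: 50mM HEPES pH 7.8, 0.5mM EDTA, 0.1 mg/ml BSA, 1mM TCEP, 0.01% Tween-20.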

In assay [18] the target is DNA dC->dU-editing enzyme APOBEC-3G (Homo sapiens) (UniProt Q9HC16). The assay is described as follows: qHTS for inhibitors of Vif-A3G interactions: Validation (AID 588379). Further: 0% is about no effect. As to conditions: Vif-A3G protein interaction assay; series mostly up to 46.1 µM. The gist of the method:
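Yellow fluorescence (Ex 488, Em 500-530) of Vif-coexpressing HeLa A3G-eYFP cells, scanned by Acumen cytometer, reports blocked A3G degradation. Cells plated at 700/well overnight at 37 deg C before compound addition, then a further overnight compound incubation at 37 deg C.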

Assay [19] in a line: qHTS Assay for Lipid Storage Modulators (AID 1519; calls by dose curve; on activity change, negative = inhibition: on the % scale 0 is the no-effect control and ±100 the full control effect). Particulars: Drosophila S3 cells, BODIPY lipid droplet/cell ratio, laser cytometry, cells loaded with oleic acid. In short, it runs like this: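 Cells seeded at 5,000 per well were treated with compounds over a concentration series and loaded with oleic acid (400 uM, as added). Lipid droplet fluorescence (488 nm excitation, 500-530 nm channel) was read by laser-scanning cytometry and normalized to 20 uM Triacsin C.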

Assay [20] concerns the target Estrogen receptor (Homo sapiens) (UniProt P03372). Briefly: qHTS assay for small molecule antagonists of estrogen receptor alpha signaling (AID 588513; active means well fitted curve in the direction sought with a large enough effect in the signal ratio, with a control signal flat, not every such curve was filed as active; the % refers to the signal ratio; further: on the % scale 0 is the no-effect control and ±100 the full control effect). Particulars: ER-alpha-UAS-bla HEK293, beta-lactamase ratio, antagonist mode; series mostly up to 76.9 µM. In short, it runs like this:
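ER-alpha-UAS-bla GripTite HEK 293 cells in medium with 2% charcoal/dextran-treated FBS were preincubated 4 h at 37 C, dosed with compound (1:2 titration), stimulated with 0.5nM 17-beta-estradiol for 18 h, then read by CCF4 beta-lactamase fluorescence.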

Setting [21] is: measured here: cell count channel max response.
[22] abbreviates: measured here: lipid channel max response.

Results filed as inconclusive are left out. The source made the active and inactive calls. Unless noted, the call rests on the fitted dose curve; in most records, active means well fitted curve in the direction sought with a large enough effect; inconclusive means small, poorly fitted or top-dose-only effect, or another doubt; inactive means no such curve, though single readings can be large; an effect the other way counts as inactive or inconclusive.

Chain of DNA dC->dU-editing enzyme APOBEC-3G (Homo sapiens) (Q9HC16 whole entry, looked up): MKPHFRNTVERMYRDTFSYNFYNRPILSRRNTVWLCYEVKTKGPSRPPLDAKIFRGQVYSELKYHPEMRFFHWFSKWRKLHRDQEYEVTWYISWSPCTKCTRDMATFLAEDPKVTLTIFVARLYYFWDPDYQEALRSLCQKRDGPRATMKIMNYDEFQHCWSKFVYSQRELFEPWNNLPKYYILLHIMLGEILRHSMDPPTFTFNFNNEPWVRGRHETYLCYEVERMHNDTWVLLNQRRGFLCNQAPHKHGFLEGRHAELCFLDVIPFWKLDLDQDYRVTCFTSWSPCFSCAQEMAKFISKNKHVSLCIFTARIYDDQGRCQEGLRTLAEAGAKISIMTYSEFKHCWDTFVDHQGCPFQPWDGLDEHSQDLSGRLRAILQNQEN
Chain of Ubiquitin carboxyl-terminal hydrolase 1 (Homo sapiens) (O94782 whole entry, looked up): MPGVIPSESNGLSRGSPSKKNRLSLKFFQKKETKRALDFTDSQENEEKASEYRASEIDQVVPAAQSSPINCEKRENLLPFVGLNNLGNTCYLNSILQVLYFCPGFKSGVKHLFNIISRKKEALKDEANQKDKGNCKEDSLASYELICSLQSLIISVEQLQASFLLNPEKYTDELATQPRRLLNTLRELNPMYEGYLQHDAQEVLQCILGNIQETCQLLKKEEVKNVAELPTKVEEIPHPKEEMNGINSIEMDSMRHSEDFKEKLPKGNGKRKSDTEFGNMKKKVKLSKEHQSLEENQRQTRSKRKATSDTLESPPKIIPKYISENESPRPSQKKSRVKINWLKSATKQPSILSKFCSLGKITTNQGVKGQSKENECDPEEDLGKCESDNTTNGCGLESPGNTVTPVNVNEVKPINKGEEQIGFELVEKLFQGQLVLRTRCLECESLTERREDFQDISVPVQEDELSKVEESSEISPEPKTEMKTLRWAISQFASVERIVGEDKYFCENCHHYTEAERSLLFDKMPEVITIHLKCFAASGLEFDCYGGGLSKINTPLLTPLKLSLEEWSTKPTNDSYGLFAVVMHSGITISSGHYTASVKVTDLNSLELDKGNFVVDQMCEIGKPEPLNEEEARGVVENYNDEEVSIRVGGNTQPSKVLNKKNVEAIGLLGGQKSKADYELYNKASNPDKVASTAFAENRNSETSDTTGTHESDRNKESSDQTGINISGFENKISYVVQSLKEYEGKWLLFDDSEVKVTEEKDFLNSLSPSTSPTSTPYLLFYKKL
Chain of ATP-dependent 6-phosphofructokinase (Trypanosoma brucei brucei) (O15648 whole entry, looked up): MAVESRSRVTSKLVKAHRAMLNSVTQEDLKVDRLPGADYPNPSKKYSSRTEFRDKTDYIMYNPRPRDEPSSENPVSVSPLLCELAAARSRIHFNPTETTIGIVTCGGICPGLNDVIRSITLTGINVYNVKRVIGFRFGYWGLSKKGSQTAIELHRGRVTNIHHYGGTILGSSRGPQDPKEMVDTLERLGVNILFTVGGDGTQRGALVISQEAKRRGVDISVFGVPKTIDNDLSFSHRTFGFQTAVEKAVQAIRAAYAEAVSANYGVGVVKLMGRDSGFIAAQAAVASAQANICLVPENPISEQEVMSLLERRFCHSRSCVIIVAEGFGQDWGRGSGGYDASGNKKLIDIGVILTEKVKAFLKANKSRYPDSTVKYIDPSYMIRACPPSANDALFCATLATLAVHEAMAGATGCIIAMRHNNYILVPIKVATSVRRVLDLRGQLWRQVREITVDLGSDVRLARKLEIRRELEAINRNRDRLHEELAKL
Chain of Alpha-galactosidase A (Homo sapiens) (P06280 whole entry, looked up): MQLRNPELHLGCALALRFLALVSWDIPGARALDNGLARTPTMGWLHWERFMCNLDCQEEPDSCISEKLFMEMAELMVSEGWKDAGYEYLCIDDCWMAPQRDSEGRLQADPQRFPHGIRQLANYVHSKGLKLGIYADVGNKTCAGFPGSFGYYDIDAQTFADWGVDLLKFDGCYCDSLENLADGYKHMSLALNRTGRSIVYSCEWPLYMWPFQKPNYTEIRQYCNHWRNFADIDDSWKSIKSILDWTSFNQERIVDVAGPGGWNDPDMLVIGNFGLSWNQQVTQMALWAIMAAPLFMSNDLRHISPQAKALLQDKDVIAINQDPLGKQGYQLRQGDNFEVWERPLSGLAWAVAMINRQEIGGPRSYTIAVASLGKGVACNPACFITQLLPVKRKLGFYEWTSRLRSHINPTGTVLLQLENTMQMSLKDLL

For `Cc1ccc(N)cc1O`, in assay [1], the Potency result is “inactive”. Moreover, the compound was called inactive in [2], in assay [3], in assay [4], in [5], in assay [6] and in assay [7]. The call in assay [8], in assay [9], in assay [10], in assay [11], in assay [12] and in [13] was inactive.
Take `CC[C@]1(O)CC2CN(CCc3c([nH]c4ccccc34)[C@@](C(=O)OC)(c3cc4c(cc3OC)N(C)[C@H]3[C@@](O)(C(=O)OC)[C@H](OC(C)=O)[C@]5(CC)C=CCN6CC[C@]43[C@@H]65)C2)C1` (some centres not stated): the outcome in assay [14] was inactive.
On to `CC(=O)O[C@H]1C(=O)[C@@]2(C)[C@H]([C@H](OC(=O)c3ccccc3)[C@]3(O)C[C@H](OC(=O)[C@H](O)[C@@H](NC(=O)c4ccccc4)c4ccccc4)C(C)=C1C3(C)C)[C@]1(OC(C)=O)CO[C@@H]1C[C@@H]2O`, for which the outcome in assay [15], in assay [16], in assay [14], in assay [17], in assay [18] and in assay [13] was inactive.
In the case of `COc1ccc(C[C@H](N)C(=O)N[C@@H]2[C@H](O)[C@H](n3cnc4c(N(C)C)ncnc43)O[C@@H]2CO)cc1`, in [17], the result was inactive.
Turning to `CC(=O)c1cc2c(cc1O)OC(C)(C)C=C2`, the activity change, negative = inhibition in [19] (at 57.5 µM (top of the series)) is 18.6% (inactive). The results for the max response in assay [19] (setting [21]) and in assay [19] (setting [22]) were -14.4% and 0.328%, respectively. For the same compound, the call in assay [17] was inactive.
Regarding `Nc1ccccc1N`, in [1], the Potency was 15.8 µM (active). For the same compound, the call in assay [2], in assay [3], in assay [4], in assay [5], in [9] and in [10] was inactive. For the same compound, the result in [12] and in assay [20] was inactive.
Regarding `COc1ccc2c(OC)c3ccoc3nc2c1OC`, the activity change, negative = inhibition in assay [19] (at 25.7 µM (top of the series)) is -9.25% (inactive). Moreover, the max response in [19] (setting [21]) was 0.385%; in assay [19] (setting [22]), -6.85%. The outcome in assay [17] and in assay [18] was inactive.
As for `Nc1nc2c(ncn2[C@@H]2O[C@H](CO)[C@@H](O)[C@H]2O)c(=O)[nH]1`, the activity change, negative = inhibition in assay [19] (at 57.5 µM (top of the series)) was -2.55% (inactive). Further, the max response is -11.6% in assay [19] (setting [21]) and -14.4% in [19] (setting [22]). The outcome in assay [17] and in [18] was inactive.
Regarding `CC(=O)O[C@@H]1CC(C)=C2[C@H]1[C@H](C)CC[C@H]2/C=C(\C)C(=O)O`, the Potency result in assay [1] is “inactive”. Further, the call in [2], in assay [3], in assay [4], in assay [5], in assay [6] and in assay [7] was inactive. The compound was called inactive in assay [8], in assay [9], in assay [10], in assay [11], in assay [12] and in assay [20]. Besides, in assay [13], the outcome was inactive.
For `CC(C)C(N)C(=O)OCCOCn1cnc2c(=O)[nH]c(N)nc21` (configuration not stated), the activity change, negative = inhibition in assay [19] (at 57.5 µM (top of the series)) is 7.31% (inactive). For the same compound, the max response in assay [19] (setting [21]) came out at 9.47%; in assay [19] (setting [22]) it was 21.7%. In addition, in assay [17], the result was inactive.
